# Compound activity from PubChem.
# IMPase inh: qHTS Assay for Identifying the Cell-Membrane Permeable IMPase Inhibitors | Inositol monophosphatase 1 (Rattus norvegicus), P97697 | inhibition (IP1 accumulation), % at 46.1 µM | 120,000 tested, under 10 active | CHO-M1 cells, IP1 accumulation, HTRF TR-FRET ratio; active = well fitted curve in the direction sought with a large enough effect in the signal ratio, not every such curve was filed as active; inconclusive = small, poorly fitted or top-dose-only effect, or a change in a side signal; inactive = no such curve, though single readings can be large or run the other way; the % refers to the signal ratio;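 also: cells stimulated with carbachol in lithium chloride buffer; plate controls were DMSO basal wells for no effect and reference inhibitor wells for full effect; higher means more IMPase inhibition seen as more IP1 and lower FRET ratio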
#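 Elevated IP1 in lysates lowers TR-FRET signal (665/620 ratio and 620 channel reported). Cells were CHO-M1, given carbachol (50 uM as added) plus 50mM LiCl, pH 7.4, 30 min, 37C; compounds titrated up to 46 uM; AC50 by Hill equation.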
# NPSR antag: qHTS Assay for Antagonists of the Neuropeptide S Receptor: cAMP Signal Transduction. hit rate 1% among 220,000. CHO-NPSR cells, cAMP TR-FRET, antagonist mode. Potency, µM (series often up to 38.3 µM), for the others: at the highest dose activity change, negative = inhibition, usual class: inhibitors. Q6W5P4; also: potency is read from the fitted curve at half-maximal effect; nearly all actives have a fitted effect of over 50% in size
# IMPase Li cell: qHTS Assay for Identifying the Cell-Membrane Permeable IMPase Inhibitors: Potentiation with Lithium | hit rate 0.35% among 210,000 | CHO-M1 cells, IP1 TR-FRET (IP-One), carbachol + lithium | Potency, µM (doses to about 59.4 µM), for the others: at the top dose activity, negative = IMPase inhibition, hits mostly inhibitors | AID 1457, 2008;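 also: IP1 builds up when IMPase is blocked and the TR-FRET signal falls; potency is read from the fitted curve at half-maximal effect; plate controls were basal vehicle for no effect and high inhibitor control for full effect; nearly all actives have a fitted effect of over 50% in size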
#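 Lithium-sensitised IP1 accumulation assay; M1-expressing CHO cells treated 30 min at 37C with compound. Competitive antibody detection by time-resolved FRET followed a 10 min room-temperature lysis step.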
# PNC assembly inh: High Content Assay for Compounds that inhibit the Assembly of the Perinucleolar Compartment | activity change (PNC), negative = inhibition, % at 10 µM | PC3M PTB-GFP, PNC prevalence imaging, 16 h; stronger effect = lower value | hit rate 3.1% among 140,000;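 active = readout at or below -70, meaning at least 70% loss of cells showing the perinucleolar compartment, a nuclear body marking cancer cells; inconclusive = readout between -30 and a set limit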;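 also: plate controls were DMSO wells for no effect and camptothecin positive control wells for full effect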
#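 Compounds are pinned in duplicate onto adhered PC3M cells stably expressing GFP-tagged PTB and incubated 16 h at 37 C. Cells are then fixed, nuclei stained with Hoechst, and PNC-positive cells counted.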
# HPGD block: qHTS Assay for Inhibitors of HPGD (15-Hydroxyprostaglandin Dehydrogenase); hit rate 4.3% among 150,000; Potency, µM, for the others: top-dose activity change, negative = inhibition, most hits filed as inhibitors; purified HPGD, NADH fluorescence kinetic, PGE2 substrate; active = well fitted inhibition curve with a large enough effect, not every such curve was filed as active; inconclusive = small, poorly fitted or top-dose-only effect, or another doubt; inactive = no such curve, though single readings can be large or run the other way; also: potency is read from the fitted curve at half-maximal effect
# Target sequence (P15428 whole entry, looked up): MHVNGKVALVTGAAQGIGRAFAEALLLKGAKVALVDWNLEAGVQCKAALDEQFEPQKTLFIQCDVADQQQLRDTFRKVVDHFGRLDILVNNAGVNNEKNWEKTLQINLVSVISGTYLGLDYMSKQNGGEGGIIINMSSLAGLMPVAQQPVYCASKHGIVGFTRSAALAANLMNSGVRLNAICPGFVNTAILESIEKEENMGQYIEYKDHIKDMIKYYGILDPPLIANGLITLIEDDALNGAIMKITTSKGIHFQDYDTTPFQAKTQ
#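 NADH formation kinetics: reaction with 30 uM PGE2 and 1 mM NAD+ (final), 20 nM enzyme, Tris-HCl pH 8 with Tween 20, after 15 min compound preincubation at room temperature. Fluorescence change, last versus first of five reads.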
# ALDH1A1 block: qHTS Assay for Inhibitors of Aldehyde Dehydrogenase 1 (ALDH1A1) | Purified ALDH1A1, NADH fluorescence, propionaldehyde substrate | Potency, µM (highest dose often 75.3 µM), for inactives: at the highest dose activity, negative = inhibition, usual class: inhibitors | hit rate 7.3% among 220,000 | AID 1030, 2008; active = well fitted inhibition curve with a large enough effect, not every such curve was filed as active; inconclusive = small, poorly fitted or top-dose-only effect, or another doubt; inactive = no such curve, though single readings can be large or run the other way;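 also: potency is read from the fitted curve at half-maximal effect; plate controls were no enzyme wells and a reference inhibitor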
# Target sequence (P00352 whole entry, looked up): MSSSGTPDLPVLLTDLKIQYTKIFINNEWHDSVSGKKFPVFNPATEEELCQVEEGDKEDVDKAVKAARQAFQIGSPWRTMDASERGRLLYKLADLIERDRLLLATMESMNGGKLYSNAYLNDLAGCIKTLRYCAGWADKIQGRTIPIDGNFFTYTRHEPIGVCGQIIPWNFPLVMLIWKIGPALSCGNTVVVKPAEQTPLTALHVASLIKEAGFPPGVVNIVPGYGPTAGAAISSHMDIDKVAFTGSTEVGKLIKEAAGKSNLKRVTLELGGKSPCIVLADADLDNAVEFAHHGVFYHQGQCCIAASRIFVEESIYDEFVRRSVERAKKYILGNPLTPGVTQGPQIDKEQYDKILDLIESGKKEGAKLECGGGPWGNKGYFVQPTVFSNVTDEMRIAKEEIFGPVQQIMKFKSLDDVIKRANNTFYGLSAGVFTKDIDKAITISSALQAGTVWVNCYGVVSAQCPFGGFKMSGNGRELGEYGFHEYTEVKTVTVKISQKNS
# * hit, by the source's call; ? = inconclusive; . = not tested or not shown; [ ] = another dose, or the depositor's remark. Most compounds without a hit are left out; they make up all but 11% or so of the library. Unless noted, calls follow the shape of the dose curve; as a rule, active = well fitted curve in the direction sought with a large enough effect; inconclusive = small, poorly fitted or top-dose-only effect, or another doubt; inactive = no such curve, though single readings can be large; an effect the other way counts as inactive or inconclusive. Unless noted, % is scaled to controls: 0 for no effect and ±100 for the full control effect.
SMILES,IMPase inh,NPSR antag,IMPase Li cell,PNC assembly inh,HPGD block,ALDH1A1 block
CC(C)CN(C(=O)COC(=O)c1ccccc1SCC(=O)NC1CCCCCC1)C1CCS(=O)(=O)C1 (configuration not stated),2.8,-8.9%[46.1 µM],12.2%,29.7,-21.5%,-7.6%
CCOc1ccc(C2C(C(=O)c3ccco3)=C(O)C(=O)N2Cc2cccnc2)cc1 (configuration not stated),-19.5,2.8%[46.1 µM],-7.5%[38.3 µM],?,-0.9%,-2.7%
Cc1ccc(OCCOc2ccc(Cl)cc2Cl)c([N+](=O)[O-])n1,.,-6.4%,13.7%,70.6,31.6µM*,-5.7%
CS(=O)(=O)N1CCN(c2ccccc2NC(=S)NC(=O)c2cccs2)CC1,.,-48.5%,8.7%,.,.,0.447µM*
O=C(Nc1cnn(C23CC4CC(CC(C4)C2)C3)c1)c1cnn2c(C(F)(F)F)cc(-c3ccco3)nc12,7.3,7.94µM*,45.0%[38.3 µM],7.4,-7.9%,-2.5%
O=C(C1=C[C@@H](C2CC2)C[C@@H](OCCCCO)O1)N1CCOCC1,.,-23.3%,-2.5%,.,.,31.6µM*
CC(C)c1ccc(CN(C(=O)C2COc3ccccc3O2)C2CCS(=O)(=O)C2)cc1 (configuration not stated),0.9,-22.5%[46.1 µM],-6.7%[38.3 µM],32.8,-14.3%,?
Cc1cc(C2(c3cc(C)c(O)c(C(=O)O)c3)OS(=O)(=O)c3ccccc32)cc(C(=O)O)c1O,.,.,6.0%,.,-4.9%,13.7%[13.5 µM]
CCOCCn1cnc2sc(C(=O)Nc3nc(C)c(C(=O)OCC)s3)c(C)c2c1=O,-2.1,-7.0%[46.1 µM],-1.7%[38.3 µM],-81.7*,-11.4%,1.5%
CC(C)CCn1c(SCC(=O)c2ccccc2)nc2c1c(=O)[nH]c(=O)n2C,-4.3,-10.7%[46.1 µM],-6.4%[38.3 µM],-6.4,-5.2%,17.8µM*
C1CCCCCC(=NNc2nn[nH]n2)CCCCC1,.,11.2%,.,.,.,.
COc1ccc(OC)c(C2=Nn3c(nnc3-c3ccco3)SC2)c1,2.0,?,5.0%[38.3 µM],37.9,28.2µM*,-5.2%
CC1CCC/C=C/C(=O)c2c(O)cc(O)cc2CC(=O)O1 (configuration not stated),.,5.01µM*,.,.,.,.
CCOC(=O)c1c(NC(=S)NC(C)=O)sc(C)c1C,-7.6,-20.6%,-0.5%,7.0,-4.6%,2.3%
Cc1cc(C)cc(-n2c(C)cc(C(=S)N3CCOCC3)c2C)c1,19.5,-46.5%,-3.2%,15.5,3.98µM*,-11.2%
CCN(CC)c1ccc(C=O)c(OC)c1,.,11.7%,1.1%,.,.,3.98µM*
Cc1cccc(-c2nnc(SCC(=O)C(C)(C)C)n2C)c1,.,-5.4%,.,.,.,11.2µM*
CC(C)NC(=O)CSc1nnc(-c2ccc(C(C)(C)C)cc2)n1C,8.9,12.5%[46.1 µM],5.9%,-100.0*,-5.2%,5.9%
COC(=O)c1ccc(CSc2nnc(-c3ccc4c(c3)OCO4)n2-c2ccccc2)o1,.,9.8%,11.8%,-4.5,-11.6%,1.8%
COc1ccc(C2NC(=O)C(C#N)=C(S)N2c2ccc(C)cc2)cc1OC (configuration not stated),.,-10.2%,11.3%,.,.,17.8µM*
CC1C/C(=N/Nc2nc3ccccc3[nH]2)CC(C)(C)C1 (configuration not stated),.,-30.6%,1.8%,?,-8.7%,?
CC1CCCCN1C(=O)c1cc(F)c(F)cc1Cl (configuration not stated),16.8,12.4%[46.1 µM],38.1%[38.3 µM],?,20µM*,-6.7%
S=c1[nH]nc(CN2CCCCC2)n1-c1ccc(Cl)cc1,.,-1.9%,-3.3%,.,.,-2.2%
N#C/C(=C\c1ccc(C#N)cc1)C(=O)c1ccccc1,.,0.4%,.,.,.,0.794µM*
CCN(CC)S(=O)(=O)c1ccc(N2CCOCC2)c(NC(=O)c2cc(C)cc(C)c2)c1,-2.0,-24.2%[46.1 µM],-0.9%,30.1,-5.5%,?
SMILES,IMPase inh,NPSR antag,IMPase Li cell,PNC assembly inh,HPGD block,ALDH1A1 block
CC1=NN(c2ccccc2)C(=O)/C1=C\c1cc(C)n(-c2ccccc2)c1C,1.0,-17.3%[46.1 µM],18.5%,?,-23.6%,?
CCc1ccc(NC(=O)c2cc(C)on2)cc1,-2.2,5.1%[46.1 µM],-14.3%[38.3 µM],-22.2,-7.0%,1.0%
Cc1ccc(N2C(=O)c3sc4nnc(C)c(=O)n4c3C2=O)cc1,-1.2,-0.5%[46.1 µM],19.2%[38.3 µM],15.4,-17.5%,17.8µM*
Cc1cccc(CN2CCN(Cc3nc4c(s3)CCCC4)CC2CCO)n1 (configuration not stated),.,-0.4%,.,.,.,-11.2%
COc1cc(S(=O)(=O)Nc2ccc3cn[nH]c3c2)ccc1Cl,.,-2.6%,13.9%,.,.,-15.1%
O=C(CC(c1ccccc1)c1ccccc1)Nc1ccc(Cl)cn1,12.2,10µM*,19.3%[38.3 µM],-20.3,-20.0%,-1.2%
CCOC(=O)N1CCC(N2C(=O)c3ccccc3C2Nc2ccc(S(=O)(=O)N(CC)CC)cc2)CC1 (configuration not stated),.,-46.0%,14.1%,.,.,0.199µM*
CC(C)OC(=O)c1c2nc3ccccc3nc2n2c1[nH]c(=O)c1ccccc12,?,10µM*,16.7%[38.3 µM],11.3,?,-13.3%
CC(C)(C)c1ccc(Cn2ccc(-c3ccc4c(c3)OCO4)n2)cc1,9.0,?,16.5%[38.3 µM],-6.8,-19.4%,3.98µM*
O=C1CCC(=O)N1CCSC(=S)N1CCOCC1,.,18.5%,.,.,.,.
O=C(CNCC1CCCO1)Nc1ccc(N2CCCCCC2)cc1 (configuration not stated),41.9,?,71.4%[38.3 µM],-27.5,-13.1%,15.8µM*
COCCNC(=O)CNC(=O)c1nn(-c2ccc(OC)c(Cl)c2)c(=O)c2ccccc12,3.3,-3.2%[46.1 µM],-6.2%[38.3 µM],-17.9,-10.4%,2.2%
CC(C)N(C(=O)CN(C#N)c1nc(N(C)C)nc(N(C)C)n1)c1ccccc1,3.7,?,21.6%[38.3 µM],?,-6.2%,8.91µM*
N#CCCN(Cc1cccnc1)C(=S)NC(=O)c1ccc(S(=O)(=O)N2CCCC2)cc1,.,1.4%,11.9%,.,.,14.1µM*
CCCc1cc(=O)[nH]c(SCC(=O)c2ccc(S(=O)(=O)N3CCCC3)cc2)n1,5.6,1.4%[46.1 µM],-0.2%[38.3 µM],23.4,-11.9%,?
Cc1csc(SCC(=O)NC23CC4CC(CC(C4)C2)C3)n1,0.5,-12.7%[46.1 µM],21.9%[38.3 µM],33.1,28.2µM*,3.3%
O=C(O)CCC(=O)NCCc1cccc(Cl)c1,.,6.2%,0.3%,.,.,?
OC[C@@H]1NC[C@@H](O)[C@@H](O)[C@H]1O,5.4,.,.,.,.,.
CCN(CC)S(=O)(=O)c1ccc(NC(=O)COC(=O)CNS(=O)(=O)/C=C/c2ccccc2)cc1,.,17.5%,-8.5%,24.3,-15.3%,1µM*
